Measurements as given in PubChem BioAssay (Tox21).
Several values for one entry are separate records, joined by “and”; a condition that tells them apart may be missing. Equal values may be shown once. Records with an inconclusive call do not appear. Activity calls are given as the source filed them. Unless noted, calls come from the whole dose curve; as a rule, active = well fitted curve in the direction sought with a large enough effect in the repeat runs; inconclusive = weak or mixed curves; inactive = no such curve, though single readings can be large; an effect the other way counts as inactive or inconclusive.

How the values were obtained:
[1] = qHTS assay to identify small molecule antagonists of the retinoid acid receptor (RAR) signaling pathway - cell viability counter screen (AID 1159551); note: nearly all actives have a fitted effect of over 35% in size; note: potency is the fitted concentration of half-maximal effect
Procedure, shortened: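 ATP-based viability, C3RL4 cells, 6 h at 37 C with 1 uM final retinol co-added after compound; luminescence read 30 min post CellTiter-Glo, RT.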

[2] = qHTS assay to identify small molecule antagonists of the retinoic acid receptor (RAR) signaling pathway (AID 1159552; note: nearly all actives have a fitted effect of over 50% in size; note: potency is the fitted concentration of half-maximal effect)
Procedure, shortened: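 RARE-luc C3RL4 cells; cpds + 1 uM (final) retinol, 6 hr, 37 C/5% CO2; luciferase reagent, 30 min RT, luminescence readout. Inhibitors of retinol-driven signal scored.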

[3] = biological target: Luciferin 4-monooxygenase (Photinus pyralis) (UniProt P08659); assay: qHTS assay to identify small molecule inhibitors of firefly luciferase (AID 1224835); note: nearly all actives have a fitted effect of over 25% in size; note: potency is the fitted concentration of half-maximal effect
Chain of Luciferin 4-monooxygenase (Photinus pyralis) (P08659 whole entry, looked up): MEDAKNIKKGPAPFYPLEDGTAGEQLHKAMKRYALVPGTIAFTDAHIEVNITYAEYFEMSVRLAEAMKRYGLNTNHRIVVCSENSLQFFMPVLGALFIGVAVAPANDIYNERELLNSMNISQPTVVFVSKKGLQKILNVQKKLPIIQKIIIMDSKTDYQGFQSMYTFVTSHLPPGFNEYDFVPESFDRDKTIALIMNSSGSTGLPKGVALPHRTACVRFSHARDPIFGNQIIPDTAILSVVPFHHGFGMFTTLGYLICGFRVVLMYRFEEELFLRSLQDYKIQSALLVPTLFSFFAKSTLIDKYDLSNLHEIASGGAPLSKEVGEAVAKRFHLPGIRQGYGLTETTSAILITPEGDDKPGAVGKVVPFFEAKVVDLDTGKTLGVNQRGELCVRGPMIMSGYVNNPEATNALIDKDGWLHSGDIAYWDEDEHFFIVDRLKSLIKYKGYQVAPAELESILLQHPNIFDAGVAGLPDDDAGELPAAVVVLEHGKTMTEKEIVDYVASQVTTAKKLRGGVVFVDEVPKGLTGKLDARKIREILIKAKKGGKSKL
Procedure, shortened: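 Inhibition of purified Photinus luciferase is measured by luminescence. Substrate levels (D-luciferin, ATP) sit at their KM values. Each compound is tested in a concentration series.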

[4] = qHTS assay to identify small molecule agonists of the retinoic acid receptor (RAR) signaling pathway (AID 1159553); conditions: C3RL4 RARE luciferase reporter, agonist, 6 h; activation: at 73.3 µM (top of the series) unless noted; note: potency is the fitted concentration of half-maximal effect
Procedure, shortened: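 Quantitative high-throughput format: the Tox21 10K library was tested on C3RL4 RARE-luciferase cells for 6 hr at 37 C and 5% CO2, with luminescence measured after a 30 min room-temperature reagent step.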

[5] = qHTS assay to identify small molecule antagonists of the estrogen related receptor (ERR) signaling pathway from Tox21 library - cell viability counter screen (AID 1224834); note: nearly all actives have a fitted effect of over 30% in size; note: potency is the fitted concentration of half-maximal effect
Procedure, shortened: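 Compounds in DMSO were pinned onto ERR cells that had been incubated for 6 h, and the plates were held at 37 C for 17.5 h. CellTiter-Fluor reagent was then added and fluorescence was measured after 30 min.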

[6] = qHTS assay to identify small molecule antagonists of the estrogen related receptor (ERR) signaling pathway (AID 1224819; note: nearly all actives have a fitted effect of over 50% in size; note: potency is the fitted concentration of half-maximal effect)
Procedure, shortened: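 ERR reporter cell line (NTP) plated at 2,000 cells/well, settled 6 h at 37C/5% CO2, then exposed to LOPAC compounds for 18 h at 37C. One-Glo luciferase luminescence read after 30 min at room temperature.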

[7] = qHTS assay to identify small molecule agonists of the estrogen related receptor (ERR) signaling pathway (AID 1224820)
Procedure, shortened: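 Following a 6 h settling period, 2,000 ERR cells per well receive DMSO-dissolved compounds by pin tool and incubate 18 h at 37 C; agonist activity is scored from One-Glo luminescence read 30 min post-addition.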

[8] = tested on: estrogen-related receptor alpha (ERRalpha) with PGC-1alpha coactivator, human; assay: qHTS assay to identify small molecule antagonists of the estrogen related receptor signaling pathway with the pleiotropic PPARgamma coactivator (PGC) (AID 1224821; calls by dose curve; note: nearly all actives have a fitted effect of over 50% in size; note: potency is the fitted concentration of half-maximal effect)
Procedure, shortened: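 Screening used NTP's PGC/ERR cells, dosed via pin tool with compound in DMSO alongside positive and negative controls. After 18 h at 37 C, One-Glo reagent sat 30 min at room temperature before luminescence detection.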

[9] = qHTS assay to identify small molecule antagonists of the estrogen related receptor signaling pathway with the pleiotropic PPARgamma coactivator (PGC) cell viability counter screen (AID 1224822;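 note: viability read after 17.5 h compound exposure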)
Procedure, shortened: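 Cytotoxicity in the PGC/ERR cell line is assessed with CellTiter-Fluor, read as fluorescence intensity 30 min after reagent addition, following 17.5 h compound treatment at 37 C.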

[10] = qHTS assay to identify small molecule agonists of the estrogen related receptor signaling pathway with the pleiotropic PPARgamma coactivator (PGC) (AID 1224823)
Procedure, shortened: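 In this quantitative high-throughput screen, an 18 h, 37 C treatment of PGC/ERR cells with compounds in DMSO preceded a One-Glo luminescence read taken after 30 min at room temperature.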
% is set by controls: 0 for no effect and ±100 for the full control effect.

CCCCCCCC
inactive: Potency [1] | Potency [2] | Potency [3]

COc1ccc2c(c1)c(CC(=O)OC/C=C(\C)CC/C=C(\C)CCC=C(C)C)c(C)n2C(=O)c1ccc(Cl)cc1
inactive: Potency [1] | Potency [4] | Potency [5]

Clc1ccnc(Cl)n1
inactive: Potency [1] | Potency [2] | Potency [5] | Potency [3]

Cc1cccc(C(=O)O)c1O
inactive: Potency [1] | Potency [2] | Potency [5] | Potency [3]

O=C1OC2(c3ccc(O)cc3Oc3cc(O)ccc32)c2ccc(N=C=S)cc21
inactive: Potency [1] | Potency [4] | Potency [5] | Potency [3]

O=c1oc2cc(O)ccc2c2oc3cc(O)ccc3c12
inactive: Potency [1] | Potency [2] | Potency [5]
active: Potency [3] 19.2 µM

CN(C)c1ccc(C(=C2C=CC(=[N+](C)C)C=C2)c2ccc(N(C)C)cc2)cc1
active: Potency [1] 17.1 µM and 27.3 µM and 23.7 µM | Potency [2] 7.66 µM and 2.17 µM and 3.76 µM | Potency [5] 9.64 µM and 12.2 µM and 13.3 µM | Potency [3] 17.7 µM and 35.6 µM and 17.4 µM

O=C(O)CCN(C1(C(=O)NO)CCCC1)S(=O)(=O)c1ccc(Oc2ccc(F)cc2)cc1
inactive: Potency [1] | Potency [4] | Potency [5]

Cc1ccc(O)c(N)c1
inactive: Potency [1]
active: Potency [4] 21.7 µM | Potency [5] 61.2 µM

CC[N+](CC)(CC)CCOC(=O)C(C1CCCC1)C1CCCC1
inactive: Potency [1] | Potency [4] | Potency [5]

O=C(Oc1ccccc1)Oc1ccccc1
inactive: Potency [1] | Potency [4] | Potency [5]

CC(C)(C)C1CCC(=O)CC1
inactive: Potency [1] | Potency [2] | Potency [5] | Potency [3]

C#C[C@]1(O)CC[C@H]2[C@@H]3[C@H](C)CC4=C(CCC(=O)C4)[C@H]3CC[C@@]21C
inactive: Potency [1] | Potency [4] | Potency [5]

CCCCCCC1CCCC(=O)O1 (stereo not given)
inactive: Potency [1] | Potency [2] | Potency [5] | Potency [3]

NC(=O)c1cccc([N+](=O)[O-])c1
inactive: Potency [1] | Potency [2] | Potency [5] | Potency [3]

Cc1cc(C)c(/C=C2\C(=O)Nc3ccccc32)[nH]1
inactive: Potency [1] | Potency [4] | Potency [6] | outcome [7] | Potency [8] | Potency [9] | outcome [10]

CC(CO)Oc1ccccc1 (stereo not given)
inactive: Potency [1] | Potency [4] | Potency [5] | Potency [3]

OC12N=C(c3ccccc3)SC1Cc1cc(Cl)ccc12 (stereo not given)
active: Potency [3] 35.6 µM
inactive: Potency [1] | Potency [2]

O=C(O)c1cc(N=Nc2ccc([N+](=O)[O-])cc2)ccc1O
inactive: Potency [1] | Potency [2]
active: Potency [3] 0.878 µM

O=S(=O)(O)c1ccccc1/C=C/c1ccc(-c2ccc(/C=C/c3ccccc3S(=O)(=O)O)cc2)cc1
active: Potency [3] 57.2 µM
inactive: Potency [1] | Potency [2]

CC(C)=CCNc1ncnc2c1ncn2[C@@H]1O[C@H](CO)[C@@H](O)[C@H]1O
inactive: Potency [3]
active: Potency [1] 13.3 µM | Potency [2] 23.7 µM

Nc1nc2c(ncn2COCCO)c(=O)[nH]1
inactive: Potency [1] | Potency [4] | Potency [6] | outcome [7] | Potency [8] | Potency [9] | outcome [10] | Potency [5] | Potency [3]

CCCc1ccc(OCC(=O)N2CCN(C(=O)COc3ccc(CCC)cc3OC)CC2)c(OC)c1
inactive: Potency [1] | Potency [2] | Potency [3]

OC1CCC(C2CCCCC2)CC1 (stereo not given)
inactive: Potency [1] | Potency [4]

CCCCOC(=O)CC
inactive: Potency [1] | Potency [2] | Potency [3]

CNc1ccc([N+](=O)[O-])cc1
active: Potency [5] 43.4 µM | Potency [3] 40 µM
inactive: Potency [1] | Potency [2]

CC[N+](CC)(CC)CCOc1ccc(/C=C/c2ccccc2)cc1
active: Potency [6] 8.74 µM | Potency [8] 12.3 µM
inactive: Potency [1] | Potency [4] | outcome [7] | Potency [9] | outcome [10] | Potency [3]

C=CCCC(=O)/C=C/C1C(C)=CCCC1(C)C (stereo not given)
inactive: Potency [1] | Potency [2] | Potency [3]

C=C(C)c1cccc(C(=C)C)c1
inactive: Potency [1] | Potency [2] | Potency [5] | Potency [3]

CCCCCc1ccc(Cl)cc1
inactive: Potency [1] | Potency [2] | Potency [5] | Potency [3]

Oc1cc(Cl)cc(Cl)c1Cl
inactive: Potency [1] | Potency [4]

O=C(O)Cc1ccc2c(c1)C(=O)c1ccccc1CO2
inactive: Potency [1] | Potency [2] | Potency [5]
active: Potency [3] 30.9 µM

NC[C@H]1O[C@H](O[C@H]2[C@H](O[C@@H]3O[C@H](CO)[C@@H](O)[C@H]3O)C(O)[C@H](N)C[C@@H]2N)[C@H](N)[C@@H](O)[C@@H]1O (stereo not given in full)
inactive: activity change, negative = cytotoxicity [1] -0.449% [at 8.39 µM] | activation [4] -3.22% [at 8.36 µM] | viability change, negative = cytotoxic [5] 2.75% [at 8.39 µM]

CC1(C)CC(O)CC(C)(C)N1
inactive: Potency [1] | Potency [2] | Potency [5] | Potency [3]

CC(N=C(NC#N)Nc1ccncc1)C(C)(C)C (stereo not given)
inactive: Potency [1] | Potency [4] | Potency [6] | outcome [7] | Potency [9] | Potency [5] | Potency [3]

CC(=O)c1ccc(C(C)=O)cc1
inactive: Potency [1] | Potency [2] | Potency [5] | Potency [3]

[Cl][Pt-2]([Cl])([Cl])[Cl]
inactive: Potency [1] | Potency [4] | Potency [5]

NC(=S)NC(N)=S
inactive: Potency [1] | Potency [2] | Potency [5] | Potency [3]

O=c1[nH]c(=O)n([C@H]2C[C@H](O)[C@@H](CO)O2)cc1F
inactive: Potency [1] | Potency [2] | Potency [5] | Potency [3]

COc1cccc2c1C(=O)c1c(O)c3c(c(O)c1C2=O)C[C@@](O)(C(C)=O)C[C@@H]3O[C@H]1C[C@H](N)[C@H](O)[C@H](C)O1
active: Potency [5] 30.8 µM and 473 nM
inactive: Potency [1]

O=[N+]([O-])c1cccc(C(F)(F)F)c1
inactive: Potency [1] | Potency [5]

CCc1oc2ccccc2c1C(=O)c1cc(I)c(O)c(I)c1
inactive: Potency [1] | Potency [4] | Potency [3]

Cc1c(C)c2c(c(C)c1O)CC[C@@](C)(CCC[C@H](C)CCC[C@H](C)CCCC(C)C)O2
inactive: Potency [1] | Potency [4] | Potency [5] | Potency [3]

O=C1CCc2cc(OCCCCc3nnnn3C3CCCCC3)ccc2N1
inactive: Potency [1] | Potency [9] | Potency [3]
